{"source": "paper PMC8384837", "about": "“Expanding the binding specificity for RNA recognition by a PUF domain”", "test_in_all_cases": "yeast three-hybrid, YBZ-1, SC-Leu-His + 0.5 mM 3-AT, 4 days", "conditions_in_all_cases": "tags: N-Gal4 AD-HA kept; label: inside an RPR1-promoter hybrid RNA with tandem MS2 sites; ssRNA", "key": {"[1]": {"molecular_target": "T1, PUM1 PUF domain R6-RWG (Homo sapiens, UniProt Q14671 828-1176, N1043R;Y1044W;Q1047G)", "T1 sequence": "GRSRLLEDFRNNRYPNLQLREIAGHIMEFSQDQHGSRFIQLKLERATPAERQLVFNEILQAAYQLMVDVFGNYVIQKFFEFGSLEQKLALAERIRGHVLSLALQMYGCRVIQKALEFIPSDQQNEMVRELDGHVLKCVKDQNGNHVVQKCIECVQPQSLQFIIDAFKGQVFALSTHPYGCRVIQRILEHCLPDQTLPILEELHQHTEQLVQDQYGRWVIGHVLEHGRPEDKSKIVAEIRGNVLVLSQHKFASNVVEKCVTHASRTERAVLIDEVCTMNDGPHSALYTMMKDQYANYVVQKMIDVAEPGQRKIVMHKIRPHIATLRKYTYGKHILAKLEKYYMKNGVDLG", "how_it_was_run": "(§1)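 Pumilio-1 PUF domain libraries, randomized at the three base-contacting residues of each repeat, were co-expressed with matching RNA elements from a centromeric plasmid in strain YBZ-1, which carries a LexA–MS2 coat fusion and a HIS3 reporter. Transformants grew for four days on SC-Leu (input) or on SC-Leu-His + 0.5 mM 3-AT (selection), and the repeat regions were PCR-amplified and Illumina-sequenced. The interaction score is the log change in variant frequency from input to selection. That logarithm is base 2, with a pseudocount of 1 where a variant was absent.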"}, "[2]": {"molecular_target": "T2, PUM1 PUF domain R6-VFV (Homo sapiens, UniProt Q14671 828-1176, N1043V;Y1044F;Q1047V)", "T2 sequence": "T1 sequence with R216V, W217F, G220V", "how_it_was_run": "as §1"}, "[3]": {"molecular_target": "PUM1 PUF domain R5-IHR (Homo sapiens, UniProt Q14671 828-1176, C1007I;R1008H;Q1011R)", "how_it_was_run": "as §1"}, "[4]": {"molecular_target": "PUM1 PUF domain R5-KHV (Homo sapiens, UniProt Q14671 828-1176, C1007K;R1008H;Q1011V)", "how_it_was_run": "as §1"}, "[5]": {"molecular_target": "PUM1 PUF domain R5-KSC (Homo sapiens, UniProt Q14671 828-1176, C1007K;R1008S;Q1011C)", "how_it_was_run": "as §1"}, "[6]": {"molecular_target": "PUM1 PUF domain R5-RCS (Homo sapiens, UniProt Q14671 828-1176, C1007R;R1008C;Q1011S)", "how_it_was_run": "as §1"}, "[7]": {"molecular_target": "PUM1 PUF domain R5-DHI (Homo sapiens, UniProt Q14671 828-1176, C1007D;R1008H;Q1011I)", "how_it_was_run": "as §1"}, "[8]": {"molecular_target": "PUM1 PUF domain R3-GCW (Homo sapiens, UniProt Q14671 828-1176, C935G;R936C;Q939W)", "how_it_was_run": "as §1"}, "[9]": {"molecular_target": "PUM1 PUF domain R3-RRG (Homo sapiens, UniProt Q14671 828-1176, C935R;Q939G)", "how_it_was_run": "as §1"}, "[10]": {"molecular_target": "PUM1 PUF domain R3-DYV (Homo sapiens, UniProt Q14671 828-1176, C935D;R936Y;Q939V)", "how_it_was_run": "as §1"}, "[11]": {"molecular_target": "PUM1 PUF domain R3-GWS (Homo sapiens, UniProt Q14671 828-1176, C935G;R936W;Q939S)", "how_it_was_run": "as §1"}, "[12]": {"molecular_target": "PUM1 PUF domain R3-FIA (Homo sapiens, UniProt Q14671 828-1176, C935F;R936I;Q939A)", "how_it_was_run": "as §1"}, "[13]": {"molecular_target": "PUM1 PUF domain R8-AHR (Homo sapiens, UniProt Q14671 828-1176, N1122A;Y1123H;Q1126R)", "how_it_was_run": "as §1"}, "[14]": {"molecular_target": "PUM1 PUF domain R1-TTR (Homo sapiens, UniProt Q14671 828-1176, S863T;R864T;Q867R)", "how_it_was_run": "as §1"}, "[15]": {"molecular_target": "PUM1 PUF domain R4-VGL (Homo sapiens, UniProt Q14671 828-1176, N971V;H972G;Q975L)", "how_it_was_run": "as §1"}, "[16]": {"molecular_target": "PUM1 PUF domain R4-GRI (Homo sapiens, UniProt Q14671 828-1176, N971G;H972R;Q975I)", "how_it_was_run": "as §1"}, "[17]": {"molecular_target": "PUM1 PUF domain R4-APA (Homo sapiens, UniProt Q14671 828-1176, N971A;H972P;Q975A)", "how_it_was_run": "as §1"}, "[18]": {"molecular_target": "T3, PUM1 PUF domain R6-WYR (Homo sapiens, UniProt Q14671 828-1176, N1043W;Q1047R)", "T3 sequence": "T1 sequence with R216W, W217Y, G220R", "how_it_was_run": "as §1"}, "[19]": {"molecular_target": "PUM1 PUF domain R7-ERA (Homo sapiens, UniProt Q14671 828-1176, S1079E;N1080R;E1083A)", "how_it_was_run": "as §1"}, "[20]": {"molecular_target": "PUM1 PUF domain R5-KLT (Homo sapiens, UniProt Q14671 828-1176, C1007K;R1008L;Q1011T)", "how_it_was_run": "as §1"}}, "note": "Where a chain is given by its changes, count along the chain named.", "data": [{"sequence": "GGCUAGAACUAGUGGAUCCCCCGGCGCCCGGCGGCUCGAGCCCGGGUAAGUGAAAAUAGUCUGCAUGCCGCCGGGCGCCAUGCCUGCAGGUCGACUCUAGAAAACAUG", "values": [{"measurement": "binding signal", "setting": "[1]", "value": "3.42 log2 enrichment (interaction score)"}, {"measurement": "binding signal", "setting": "[2]", "value": "5.24 log2 enrichment (interaction score)"}]}, {"sequence": "GGCUAGAACUAGUGGAUCCCCCGGCGCCCGGCGGCUCGAGCCCGGGUAAGUGUUAAUAGUCUGCAUGCCGCCGGGCGCCAUGCCUGCAGGUCGACUCUAGAAAACAUG", "values": [{"measurement": "binding signal", "setting": "[3]", "value": "3.52 log2 enrichment (interaction score)"}, {"measurement": "binding signal", "setting": "[4]", "value": "2.08 log2 enrichment (interaction score)"}, {"measurement": "binding signal", "setting": "[5]", "value": "2.38 log2 enrichment (interaction score)"}, {"measurement": "binding signal", "setting": "[6]", "value": "2.74 log2 enrichment (interaction score)"}, {"measurement": "binding signal", "setting": "[7]", "value": "4.16 log2 enrichment (interaction score)"}]}, {"sequence": "GGCUAGAACUAGUGGAUCCCCCGGCGCCCGGCGGCUCGAGCCCGGGUAAGUGUAAUUAGUCUGCAUGCCGCCGGGCGCCAUGCCUGCAGGUCGACUCUAGAAAACAUG", "values": [{"measurement": "binding signal", "setting": "[8]", "value": "3.22 log2 enrichment (interaction score)"}, {"measurement": "binding signal", "setting": "[9]", "value": "3.82 log2 enrichment (interaction score)"}, {"measurement": "binding signal", "setting": "[10]", "value": "3.08 log2 enrichment (interaction score)"}, {"measurement": "binding signal", "setting": "[11]", "value": "1.22 log2 enrichment (interaction score)"}]}, {"sequence": "GGCUAGAACUAGUGGAUCCCCCGGCGCCCGGCGGCUCGAGCCCGGGUAAGUGUAAGUAGUCUGCAUGCCGCCGGGCGCCAUGCCUGCAGGUCGACUCUAGAAAACAUG", "values": [{"measurement": "binding signal", "setting": "[9]", "value": "0.28 log2 enrichment (interaction score)"}, {"measurement": "binding signal", "setting": "[12]", "value": "3.2 log2 enrichment (interaction score)"}, {"measurement": "binding signal", "setting": "[11]", "value": "1.75 log2 enrichment (interaction score)"}]}, {"sequence": "GGCUAGAACUAGUGGAUCCCCCGGCGCCCGGCGGCUCGAGCCCGGGUAAGCGUAAAUAGUCUGCAUGCCGCCGGGCGCCAUGCCUGCAGGUCGACUCUAGAAAACAUG", "values": [{"measurement": "binding signal", "setting": "[13]", "value": "3.45 log2 enrichment (interaction score)"}]}, {"sequence": "GGCUAGAACUAGUGGAUCCCCCGGCGCCCGGCGGCUCGAGCCCGGGUAAGUGUAAAUCGUCUGCAUGCCGCCGGGCGCCAUGCCUGCAGGUCGACUCUAGAAAACAUG", "values": [{"measurement": "binding signal", "setting": "[14]", "value": "4.01 log2 enrichment (interaction score)"}]}, {"sequence": "GGCUAGAACUAGUGGAUCCCCCGGCGCCCGGCGGCUCGAGCCCGGGUAAGUGUAAAUAGUCUGCAUGCCGCCGGGCGCCAUGCCUGCAGGUCGACUCUAGAAAACAUG", "values": [{"measurement": "binding signal", "setting": "[15]", "value": "3.22 log2 enrichment (interaction score)"}, {"measurement": "binding signal", "setting": "[8]", "value": "1.82 log2 enrichment (interaction score)"}, {"measurement": "binding signal", "setting": "[16]", "value": "3.58 log2 enrichment (interaction score)"}, {"measurement": "binding signal", "setting": "[17]", "value": "4.16 log2 enrichment (interaction score)"}, {"measurement": "binding signal", "setting": "[1]", "value": "5.05 log2 enrichment (interaction score)"}, {"measurement": "binding signal", "setting": "[2]", "value": "1.55 log2 enrichment (interaction score)"}, {"measurement": "binding signal", "setting": "[10]", "value": "5.65 log2 enrichment (interaction score)"}, {"measurement": "binding signal", "setting": "[18]", "value": "5.27 log2 enrichment (interaction score)"}, {"measurement": "binding signal", "setting": "[11]", "value": "5.13 log2 enrichment (interaction score)"}]}, {"sequence": "GGCUAGAACUAGUGGAUCCCCCGGCGCCCGGCGGCUCGAGCCCGGGUAAGUGUACAUAGUCUGCAUGCCGCCGGGCGCCAUGCCUGCAGGUCGACUCUAGAAAACAUG", "values": [{"measurement": "binding signal", "setting": "[17]", "value": "1.33 log2 enrichment (interaction score)"}]}, {"sequence": "GGCUAGAACUAGUGGAUCCCCCGGCGCCCGGCGGCUCGAGCCCGGGUAAGUGUAAAUGGUCUGCAUGCCGCCGGGCGCCAUGCCUGCAGGUCGACUCUAGAAAACAUG", "values": [{"measurement": "binding signal", "setting": "[14]", "value": "2.5 log2 enrichment (interaction score)"}]}, {"sequence": "GGCUAGAACUAGUGGAUCCCCCGGCGCCCGGCGGCUCGAGCCCGGGUAAGUCUAAAUAGUCUGCAUGCCGCCGGGCGCCAUGCCUGCAGGUCGACUCUAGAAAACAUG", "values": [{"measurement": "binding signal", "setting": "[19]", "value": "2.68 log2 enrichment (interaction score)"}]}, {"sequence": "GGCUAGAACUAGUGGAUCCCCCGGCGCCCGGCGGCUCGAGCCCGGGUAAGUGUAUAUAGUCUGCAUGCCGCCGGGCGCCAUGCCUGCAGGUCGACUCUAGAAAACAUG", "values": [{"measurement": "binding signal", "setting": "[17]", "value": "2.47 log2 enrichment (interaction score)"}]}, {"sequence": "GGCUAGAACUAGUGGAUCCCCCGGCGCCCGGCGGCUCGAGCCCGGGUAAGUGUCAAUAGUCUGCAUGCCGCCGGGCGCCAUGCCUGCAGGUCGACUCUAGAAAACAUG", "values": [{"measurement": "binding signal", "setting": "[5]", "value": "5.14 log2 enrichment (interaction score)"}, {"measurement": "binding signal", "setting": "[20]", "value": "2.35 log2 enrichment (interaction score)"}, {"measurement": "binding signal", "setting": "[6]", "value": "3.59 log2 enrichment (interaction score)"}]}]}
